High-throughput results as filed in PubChem.
WRN inhibitor = WRN helicase (human) inhibition. AID 651768. Potency, µM (doses to about 114 µM), without a hit: at the highest dose activity change, negative = inhibition, hits mostly inhibitors. WRN helicase unwinding, fluorescent forked duplex, kinetic. hit rate 0.46% among 360,000. Q14191; note: % is set by controls: 0 for no effect and ±100 for the full control effect; nearly all actives have a fitted effect of over 55% in size
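Primary qHTS, 1536-well format. 20 nM WRN + compound, 15 min RT; start with 100 nM forked fluorophore/quencher duplex, 2 mM ATP (final); kinetic read ex 525/em 598 nm.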
POLI inh = blocks human DNA polymerase iota activity; Potency, µM (series often up to 115 µM), inactives show at the top dose activity, negative = inhibition, usual class: inhibitors; hit rate 1% among 390,000; Pol iota fluorescent replication assay, 10 min
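Fluorescent replication assay read twice, at 0 min and 10 min after adding 50 nM (final) substrate. Enzyme (10 nM) and compounds were first incubated 15 min at room temperature; enzyme-free buffer wells were negative controls.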
Pol kappa inh = inhibitors of human DNA polymerase kappa. Potency, µM (doses to about 107 µM), without a hit: at the highest dose activity, negative = inhibition, actives largely listed as inhibitors. AID 588579. hit rate 0.53% among 400,000. purified Pol kappa, fluorescent DNA synthesis assay, 10 min; note: % is set by controls: 0 for no effect and ±100 for the full control effect
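Pol kappa 10 nM + cpd, 15 min RT; start w/ substrate 50 nM final; fluorescence kinetic read, 0 and 10 min. Neg ctrl: buffer, no enzyme.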
FEN1 inhibitor = blocks human flap endonuclease 1; Recombinant FEN1 flap cleavage, fluorescence, 15 min; P39748; hit rate 0.35% among 390,000; Potency, µM (top dose mostly 114 µM), without a hit: at the top dose activity change, negative = inhibition, usual class: inhibitors; AID 588795; note: % is set by controls: 0 for no effect and ±100 for the full control effect; nearly all actives have a fitted effect of over 65% in size
Target sequence (P39748 whole entry, looked up): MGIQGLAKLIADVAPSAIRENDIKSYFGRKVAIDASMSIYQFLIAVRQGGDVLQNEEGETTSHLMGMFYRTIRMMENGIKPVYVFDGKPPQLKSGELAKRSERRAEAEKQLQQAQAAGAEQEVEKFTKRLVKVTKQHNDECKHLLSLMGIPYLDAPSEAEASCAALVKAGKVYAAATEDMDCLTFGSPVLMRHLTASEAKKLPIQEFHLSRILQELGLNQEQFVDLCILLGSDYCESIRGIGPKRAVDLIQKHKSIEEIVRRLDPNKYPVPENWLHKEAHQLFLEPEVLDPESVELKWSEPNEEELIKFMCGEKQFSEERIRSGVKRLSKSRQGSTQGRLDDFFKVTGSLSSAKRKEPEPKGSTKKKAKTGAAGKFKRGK
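Recombinant FEN1 (10 nM) was preincubated with pin-transferred compounds for 15 min at room temperature, then flap DNA substrate (50 nM final) was added. Plates were read at 0 and 15 min, and normalized concentration–response data were fitted to a four-parameter Hill equation.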
POLB inh = blocks human DNA polymerase beta activity | P06746 | Pol beta primer extension/strand displacement, fluorescence kinetic | Potency, µM (doses to about 114 µM), inactives show at the top dose activity change, negative = inhibition, usual class: inhibitors | hit rate 1.3% among 340,000; note: % is set by controls: 0 for no effect and ±100 for the full control effect
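Homogeneous kinetic assay of primer extension and strand displacement by 10 nM Pol beta, preincubated 15 min at room temperature with compound before 50 nM substrate (final) was added. Read at 0 and 10 min; four-parameter Hill fit.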
POLH inh = blocks human DNA polymerase eta activity. recombinant Pol eta, fluorescent DNA replication assay. Potency, µM (top dose mostly 114 µM), without a hit: top-dose activity change, negative = inhibition, usual class: inhibitors. hit rate 1.2% among 390,000. AID 588591; note: % is set by controls: 0 for no effect and ±100 for the full control effect
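Fluorescent replication assay: 50 nM final substrate added after a 15 min room-temperature compound preincubation with 10 nM enzyme. Signal taken at 0 min and again at 10 min.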
Numbers without * were called inactive; ? = inconclusive; . = not tested or not shown; [ ] = another dose, or the depositor's remark. Rows were chosen to be rich in hits. Some 2.4% of all compounds tested hit in one or more screens of this group. Calls come from the whole dose curve; as a rule, active = well fitted curve in the direction sought with a large enough effect; inconclusive = small, poorly fitted or top-dose-only effect, or another doubt; inactive = no such curve, though single readings can be large; an effect the other way counts as inactive or inconclusive. Potency is the fitted concentration of half-maximal effect.

SMILES	WRN inhibitor	POLI inh	Pol kappa inh	FEN1 inhibitor	POLB inh	POLH inh
Cc1ccc(/C=C2/SC(=S)N(C3CCCCC3)C2=O)o1	13%	36%	-2%	3%	-18%	-15%
O=C1OCC2OC(O)C(O)C(O)C2OC(=O)c2cc(O)c(O)c(O)c2-c2c(O)c(O)c3oc(=O)c4c(c(O)c(O)c5oc(=O)c2c3c54)-c2c1cc(O)c(O)c2O (configuration not stated)	.	.	.	.	0.16µM*	.
CCc1nnc(NS(=O)(=O)c2ccc(NC(=O)/C=C/c3ccc(OC)cc3OC)cc2)s1	?	?	?	-20%	56µM*	?
COc1ccc(C(=O)Nc2ccc(-c3nnc4n3CCCCC4)cc2)cc1	.	-14%	-18%	18%	-19%	-5%
COc1ccc(OC)c(C2C(C(=O)Nc3ccc(C)cc3)=C(C)Nc3nnnn32)c1 (configuration not stated)	.	-2%	-21%[60.1 µM]	11%	-3%	-10%
CC(=O)C1=C(c2ccccc2)NC(=S)NC1c1ccc(O)c(O)c1 (configuration not stated)	-4%[11.6 µM]	18µM*	-49%	-3%	4µM*	?
Cc1cc(C)cc(OCC(=O)NNC(=O)c2cc3ccccc3o2)c1	-4%	10%	0%	1%	-4%	-10%
CC(C)N1CCN(Cc2cccc(-c3ccco3)c2)CC1CCO (configuration not stated)	0%	41%	-7%	-6%	10µM*	-20%
C=C1C=C(C)n2ncc(C(=O)NCCCCCC)c2N1	.	28%	2%	-7%	.	.
CN(C(=O)CSc1nc(-c2ccc(C(C)(C)C)cc2)c(C#N)c(=O)[nH]1)C1CCCCC1	-9%[11.6 µM]	?	-19%	-35%	?	35µM*
COc1ccc(NC(=O)c2ccco2)cc1NC(=O)c1ccc(C)cc1	-1%	9%	-4%	-3%	25%	-15%
COc1cccc(NC(=O)CN(C)CC(=O)NCc2ccco2)c1	5%	13%	-2%	-13%	.	-4%
COc1cccc(N2C(=O)C(c3ccccc3)=C(c3nc4ccccc4s3)C2NC(C)=O)c1 (configuration not stated)	-5%	1%	-2%	9%	89µM*	-17%
Cc1cc(C)c(NC(=O)CN(c2ccccc2)S(=O)(=O)N(C)C)c(C)c1	-13%[57.1 µM]	89µM*	?	0%	35µM*	?
CC(=O)c1sc2nsc(SCCN3CCCC3)c2c1N	?	18µM*	-27%	-5%	1%	4%
Cc1cc2nc3c(=O)[nH]c(=O)nc-3n(C[C@H](O)[C@H](O)[C@H](O)COP(=O)(O)OP(=O)(O)OC[C@H]3O[C@@H](n4cnc5c(N)ncnc54)[C@H](O)[C@@H]3O)c2cc1C	.	.	-2%[19.4 µM]	.	.	.
CCOc1ccc(S(=O)(=O)N(C)c2ccc(OCC(=O)Nc3nccs3)cc2)cc1	-9%	-18%	-12%	-24%	-2%	-4%
Nc1cc(=O)[nH]c(SCC(=O)Nc2ccc3c(c2)CCC3)n1	-5%	68%	-2%	4%	?	-13%
COc1ccc2nc(NC(=O)c3cc(=O)c4cc(C)c(C)cc4o3)sc2c1	.	30%	-15%	-7%	-11%	-12%
CC1OC(OCC2OC(Oc3cc(O)c4c(c3)OC(c3ccc(O)cc3)CC4=O)C(O)C(O)C2O)C(O)C(O)C1O (configuration not stated)	.	.	-12%[12 µM]	.	.	.
CC(=O)C1(O)Cc2c(O)c3c(c(O)c2C(OC2CC(N)C(O)C(C)O2)C1)C(=O)c1c(O)cccc1C3=O (configuration not stated)	.	?	7.1µM*	?	.	.
O=C(Nc1nc2c(F)cc(F)cc2s1)C1CC(=O)N(Cc2ccco2)C1 (configuration not stated)	-8%[11.6 µM]	28µM*	?	-4%	28µM*	50µM*
COc1ccc(C2NC(=O)NC(C)=C2[N+](=O)[O-])cc1OC (configuration not stated)	2%	-5%	-15%	-5%	4%	-30%
C=CCn1c(C)nnc1SCC(=O)N1c2ccccc2NC(=O)C1(C)C	0%	.	.	.	.	-6%
CCN(C(=O)COC(=O)c1cc2c(s1)CCCC2)c1c(N)n(Cc2ccccc2)c(=O)[nH]c1=O	-17%	45µM*	-33%	28%	.	?
COc1ccccc1C(=O)N=Nc1c(O)[nH]c2ccc([N+](=O)[O-])cc12	-13%	-21%	?	-26%	-27%	-7%
O=S(=O)(Nc1ncccn1)c1cc(Cl)ccc1Cl	2%	111%	-6%	4%	34%	-6%
CCCc1nnc(NC(=O)Cc2coc3ccc(C)cc23)s1	.	2%	-14%	19%	-2%	-3%
